In PubChem BioAssay:
Values joined by “and” are separate entries in the source; they are usually repeats but may differ in a detail not shown here. Identical values can stand only once. Active and inactive are the calls of the source.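 How the source made its calls, unless noted: active means thallium flux through the channel raised or lowered by more than 3 SD from vehicle-only wells, actives on both sides; inactive means the rest.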

Columns and labels:
[1] = P. berghei load reduction in hepatocytes – cell-based, HepG2, luciferase luminescence, HepG2 viability, primary screen (AID 624349; in the data active means parasite load remaining mostly below about 12%, no sharp cut-off; inactive means mostly above about 10%;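 further: 100% = mean of DMSO negative control wells on the same plate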); settings: P. berghei liver stage in HepG2, luciferase luminescence, concentration not given here; parasite load remaining: stronger effect = lower value; viability: measured here: HepG2 viability without parasites
[2] = signal quenchers or enhancers, Cy5 substrate/SSB – biochemical, NIH Clinical Collection, E. coli SSB, artefact control for HCV NS3 helicase inhibitor project (AID 743268; call rule not given here); settings: Cy5-oligo bound E. coli SSB, fluorescence interference
[3] = test system: Hepatitis C virus NS3 helicase; test: blockers of NS3h binding to DNA – biochemical, fluorescence polarization, NIH Clinical Collection, primary screen (AID 743270; call rule not given here); settings: NS3 helicase binding to Cy5-dT15 DNA, stronger effect = higher value, concentration not given here
[4] = biological target: Single-stranded DNA-binding protein (Escherichia coli (strain K12)) (UniProt P0AGE0); test: SSB-ssDNA binding inhibitors – biochemical, fluorescence polarization, NIH Clinical Collection, counter-screen for HCV NS3 helicase inhibitor project (AID 743271; in the data active means inhibition above about 28%); settings: E. coli SSB-DNA binding, stronger effect = higher value, concentration not given here
[5] = compounds distorting NS3 helicase fluorescence signal – biochemical, NIH Clinical Collection, artefact control for HCV NS3 helicase inhibitor project (AID 743272; call rule not given here;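 further: HCV NS3 helicase with a Cy5 labelled single stranded DNA probe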); settings: fluorescence interference counterscreen, HCV NS3 helicase assay; stronger effect = lower value
[6] = modulation of C. elegans fzo-1 (AID 1259413; call rule not given here;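 further: fzo-1 mutant C. elegans worms in liquid wells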); settings: C. elegans fzo-1 modulator screen, mean read-out; stronger effect = higher value
[7] = viability loss with induced miR-34 in A549 – imaging, A549 dox-inducible miR-34, nuclei and caspase counts, primary screen (AID 1347080;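 active means compounds whose cell count with miR-34 switched on is under 0.7 times the count with it off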); settings: A549 miR-34 inducible, Hoechst nuclei count, 48 h
[8] = galactose survival enhancers in mitochondrial complex I cybrids – cell-based, galactose medium, ATP luminescence, primary screen (AID 1645843;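 active means z-score of at least 1.8 in each of two replicates, scored against plate mean and spread of sample wells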;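 further: positive z means more ATP and so rescue of galactose-driven cybrid death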); settings: complex I mutant cybrid cells, 72 h, stronger effect = higher value
[9] = test system: F380Y; test: BK channel mutant inhibitors and activators – cell-based, U2OS BacMam, thallium flux, beta subunits, selectivity assay, profiling panel (AID 1259406); settings: U2OS BacMam BK variants, at 30 µM;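 further: initial slope of Thallos dye fluorescence rise after thallium is added; log ratio against the mean of 0.3% DMSO vehicle wells on the same plate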
[10] = test system: F380Y/beta1; test: as above; settings: U2OS BacMam BK variants, at 30 µM
[11] = test system: F380Y/beta2Delta; test: as above; settings: U2OS BacMam BK variants, at 30 µM
[12] = test system: F380Y/beta4; test: as above; settings: U2OS BacMam BK variants, at 30 µM
[13] = biological target: Calcium-activated potassium channel subunit alpha-1 (Homo sapiens) + Leucine-rich repeat-containing protein 26 (Homo sapiens) (UniProt Q12791+Q2I0M4); test: as above; settings: U2OS BacMam BK variants, F380Y/Slo1WT/gamma1, at 30 µM
[14] = test system: R275C; test: as above; settings: U2OS BacMam BK variants, at 30 µM
[15] = test system: R275C/beta1; test: as above; settings: U2OS BacMam BK variants, at 30 µM
[16] = test system: R275C/beta2Delta; test: as above; settings: U2OS BacMam BK variants, at 30 µM
[17] = test system: R275C/beta4; test: as above; settings: U2OS BacMam BK variants, at 30 µM
[18] = test system: R275C/Slo1WT/beta2; test: as above; settings: U2OS BacMam BK variants, at 30 µM
[19] = MELAS cybrid and Rieske KO viability enhancers – cell-based, MELAS cybrids, Rieske KO mouse fibroblasts, CellTiter-Glo, primary screen (AID 1508586;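 active means mean z-score across replicates of 1.96 or higher in either the MELAS or the Rieske mutant cell line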;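 further: z relative to plate mean and SD of compound and empty wells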); settings: low glucose
[20] = test system: Neuropilin-2 / VEGF-C interaction (human); test: small molecules blocking Neuropilin-2/VEGF-C interaction – biochemical, microplate binding format, z-score (AID 743281; call rule not given here); settings: microplate NRP2/VEGF-C binding assay; stronger effect = lower value
[21] = stronger effect = lower value, cell number ratio, induced over uninduced
[22] = measured here: relative caspase fold change +Dox/-Dox
[23] = measured here: total cells with miR-34 induction, stronger effect = lower value
[24] = measured here: total cells without miR-34 induction
[25] = MELAS cybrid survival, CellTiter-Glo 48 h, stronger effect = higher value
[26] = Rieske KO mouse fibroblast survival, CellTiter-Glo 72 h

Calcium-activated potassium channel subunit alpha-1 (Homo sapiens) + Leucine-rich repeat-containing protein 26 (Homo sapiens), sequence (Q2I0M4 whole entry, looked up, one chain of several): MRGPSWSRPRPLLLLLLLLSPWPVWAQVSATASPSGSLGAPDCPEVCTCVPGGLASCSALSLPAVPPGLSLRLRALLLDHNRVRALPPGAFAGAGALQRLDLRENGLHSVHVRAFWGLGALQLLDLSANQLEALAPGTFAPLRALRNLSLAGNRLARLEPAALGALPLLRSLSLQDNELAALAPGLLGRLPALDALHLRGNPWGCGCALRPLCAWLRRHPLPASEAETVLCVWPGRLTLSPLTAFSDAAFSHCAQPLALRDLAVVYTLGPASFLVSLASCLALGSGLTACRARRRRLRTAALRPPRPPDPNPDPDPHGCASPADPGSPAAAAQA

CC1(C)SC2C(NC(=O)C(N)c3ccccc3)C(=O)N2C1C(=O)O (centres undefined)
9300: cell count [7, 23]
inactive: parasite load remaining [1] 64.5% | fluorescence ratio [2] 1.05 | inhibition [3] -3.18% | inhibition [4] -3.53% | fluorescence ratio [5] 1.03 | mean signal [6] 248 | fold change [7, 21] 0.924 | z-score [8] 0.46 | log fold change Tl+ flux [9] 0.0123 | log fold change Tl+ flux [10] -0.00858 | log fold change Tl+ flux [11] -0.029 | log fold change Tl+ flux [12] -0.0312 | log fold change Tl+ flux [13] 0.0123 | log fold change Tl+ flux [14] 0.0182 | log fold change Tl+ flux [15] -0.0441 | log fold change Tl+ flux [16] 0.02 | log fold change Tl+ flux [17] -0.0148 | log fold change Tl+ flux [18] -0.0117
10100: cell count [7, 24]
97.1%: viability [1]
1.56: fold change [7, 22]

CN1[C@@H]2CC[C@H]1CC(OC(=O)C(CO)c1ccccc1)C2 (some centres undefined)
2.84 and 0.579 and 1.47: fold change [7, 22]
87.1% and 116%: viability [1]
11100 and 8790 and 10800: cell count [7, 24]
0.502 and 0.307: z-score [19, 26]
10500 and 7790 and 9390: cell count [7, 23]
inactive: parasite load remaining [1] 41.5% and 46.2% | mean signal [6] 274 | fold change [7, 21] 0.947 and 0.887 and 0.871 | z-score [19, 25] -0.283 and 0.13 | z-score [8] 0.56 and 0.265 | log fold change Tl+ flux [9] 0.0269 | log fold change Tl+ flux [10] -0.0245 | log fold change Tl+ flux [11] 0.00535 | log fold change Tl+ flux [12] 0.0216 | log fold change Tl+ flux [13] 0.00679 | log fold change Tl+ flux [14] -0.0152 | log fold change Tl+ flux [15] -0.00104 | log fold change Tl+ flux [16] 0.0208 | log fold change Tl+ flux [17] -0.00928 | log fold change Tl+ flux [18] 0.0472

CC(=O)OCC(=O)C12OC3(CCCC3)OC1CC1C3CCC4=CC(=O)C=CC4(C)C3(F)C(O)CC12C (centres undefined)
5910: cell count [7, 23]
active: log fold change Tl+ flux [9] 0.16
95.1%: viability [1]
1.12: fold change [7, 22]
6100: cell count [7, 24]
inactive: parasite load remaining [1] 72.8% | fluorescence ratio [2] 1.06 | inhibition [3] -5% | inhibition [4] 0.29% | fluorescence ratio [5] 0.98 | mean signal [6] 242 | fold change [7, 21] 0.97 | z-score [8] -1.46 | log fold change Tl+ flux [10] -0.0293 | log fold change Tl+ flux [11] 0.0485 | log fold change Tl+ flux [12] -0.0119 | log fold change Tl+ flux [13] 0.0537 | log fold change Tl+ flux [14] -0.00403 | log fold change Tl+ flux [15] 0.0957 | log fold change Tl+ flux [16] 0.0763 | log fold change Tl+ flux [17] 0.0347 | log fold change Tl+ flux [18] 0.084

C[C@H]1[C@@H](OC(=O)CCC(=O)O)O[C@@H]2OC3(C)CC[C@H]4[C@H](C)CC[C@@H]1[C@@]24OO3
inactive: parasite load remaining [1] 54.9% and 19.6% | fluorescence ratio [2] 1.05 | inhibition [3] 4.36% | inhibition [4] -3.18% | fluorescence ratio [5] 0.99 | z-score [20] -0.982 | mean signal [6] 258 | fold change [7, 21] 1.04 | z-score [19, 25] -1.42 | z-score [8] -2.11 | log fold change Tl+ flux [9] 0.0198 | log fold change Tl+ flux [10] 0.0472 | log fold change Tl+ flux [11] 0.00204 | log fold change Tl+ flux [12] 0.00589 | log fold change Tl+ flux [13] -0.0126 | log fold change Tl+ flux [14] 0.0183 | log fold change Tl+ flux [15] 0.0209 | log fold change Tl+ flux [16] 0.00454 | log fold change Tl+ flux [17] -0.0146 | log fold change Tl+ flux [18] 0.000694
74.2% and 68%: viability [1]
5910: cell count [7, 24]
6160: cell count [7, 23]
0.615: z-score [19, 26]
0.836: fold change [7, 22]

Nc1ccn([C@@H]2CS[C@H](CO)O2)c(=O)n1
inactive: parasite load remaining [1] 60.8% and 120% | z-score [20] 0.62 | mean signal [6] 246 | fold change [7, 21] 0.962 | z-score [19, 25] -0.0861 | z-score [8] 1.21 | log fold change Tl+ flux [9] 0.00141 and 0.0147 | log fold change Tl+ flux [10] -0.0646 and -0.0414 | log fold change Tl+ flux [11] -0.00742 and 0.0531 | log fold change Tl+ flux [12] -0.0496 and -0.00739 | log fold change Tl+ flux [13] 0.0127 and 0.0118 | log fold change Tl+ flux [14] -0.0937 and 0.0141 | log fold change Tl+ flux [15] -0.00105 and 0.0176 | log fold change Tl+ flux [16] 0.0208 and -0.0112 | log fold change Tl+ flux [17] 0.00653 and -0.00304 | log fold change Tl+ flux [18] 0.00916 and -0.0234
1.73: fold change [7, 22]
10700: cell count [7, 23]
0.0484: z-score [19, 26]
11100: cell count [7, 24]
121% and 70.7%: viability [1]

CC1CC2C3CCC4=CC(=O)C=CC4(C)C3(F)C(O)CC2(C)C1(O)C(=O)CO (centres undefined)
0.945: fold change [7, 22]
8620: cell count [7, 24]
inactive: parasite load remaining [1] 69.5% | inhibition [3] -0.45% | inhibition [4] 1.81% | fluorescence ratio [5] 1.04 | mean signal [6] 266 | fold change [7, 21] 0.928 | z-score [8] 1.66 | log fold change Tl+ flux [9] -0.000812 | log fold change Tl+ flux [10] 0.043 | log fold change Tl+ flux [11] 0.0297 | log fold change Tl+ flux [12] -0.00203 | log fold change Tl+ flux [13] 0.021 | log fold change Tl+ flux [14] 0.00154 | log fold change Tl+ flux [15] 0.0289 | log fold change Tl+ flux [16] -0.0295 | log fold change Tl+ flux [17] 0.0089 | log fold change Tl+ flux [18] -0.0137
active: fluorescence ratio [2] 0.1
8000: cell count [7, 23]
108%: viability [1]

CCCCC(=O)OC1(C(=O)CO)CCC2C3CCC4=CC(=O)CCC4(C)C3C(O)CC21C (centres undefined)
inactive: parasite load remaining [1] 89.7% | fluorescence ratio [2] 1.04 | inhibition [3] -5.91% | inhibition [4] -5.05% | fluorescence ratio [5] 1.01 | mean signal [6] 256 | fold change [7, 21] 0.983 | z-score [8] 0.245 | log fold change Tl+ flux [14] 0.0146 | log fold change Tl+ flux [18] -0.00582
active: log fold change Tl+ flux [9] -0.858 | log fold change Tl+ flux [10] -0.315 | log fold change Tl+ flux [11] -0.396 | log fold change Tl+ flux [12] -0.379 | log fold change Tl+ flux [13] -0.495 | log fold change Tl+ flux [15] 0.44 | log fold change Tl+ flux [16] 0.266 | log fold change Tl+ flux [17] 0.327
6880: cell count [7, 23]
100%: viability [1]
2.66: fold change [7, 22]
7000: cell count [7, 24]
